Molecules are shown by their SMILES. Structures can show the parent of a compound that is named as a salt. ± gives the standard deviation of the averaged measurements. In all, about 1,300 compounds were measured (“normalised cell viability”: median about 1, lowest 2% from about 0.14 on). Many of the other results were omitted from the sample, so the lowest values are more common in it than they were.

Experimental findings from the supplement of paper PMC6609913 are described below.

In the test the test system is V-C8 (BRCA2-deficient hamster cells). The test can be described thus: normalised cell viability (fraction of plate median); higher = more viable cells (less toxic). To be noted: 5 µM. A digest of the protocol: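 Cell viability was measured with a resazurin assay, normalised to the plate median (modified robust per cent of sample) and averaged over triplicate wells. Hamster V-C8 cells lacking BRCA2 and V-C8 cells with BRCA2 restored were seeded in 96-well plates. After 24 h, library drugs from 10 mM DMSO stocks were added at a final 5 μM in 100 μl medium and left for 3 days (screen 1) or 6 days (screen 2), with solvent-only wells alongside.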

`CC1(C)S[C@@H]2[C@H](NC(=O)[C@H](N)c3ccccc3)C(=O)N2[C@H]1C(=O)OC1OC(=O)c2ccccc21` (stereo not given in full) [Talampicillin hydrochloride]: the normalised cell viability (treatment time: 3 days) is 1.09 ± 0.082 and the normalised cell viability (treatment time: 6 days) stood at 1.02 ± 0.085.
In the same order, the values of `C#CCN(C)CCCOc1ccc(Cl)cc1Cl` [Clorgyline hydrochloride] are 1.11 ± 0.063 and 1.019 ± 0.0054.
In the case of `O=C(O)Cc1cc(I)c(Oc2ccc(O)c(I)c2)c(I)c1` [Tiratricol, 3,3',5-triiodothyroacetic acid], the normalised cell viability was determined as 0.981 ± 0.023 (treatment time: 3 days) and 1.03 ± 0.032 (treatment time: 6 days).
For the compound `c1ccc([C@H]2CN3CCSC3=N2)cc1` [Levamisole hydrochloride], the normalised cell viability by setting is: (treatment time: 3 days) 1.03 ± 0.02; (treatment time: 6 days) 1.02 ± 0.032.
In the case of `Cc1oncc1C(=O)Nc1ccc(C(F)(F)F)cc1` [Leflunomide], the normalised cell viability is 0.904 ± 0.065 (treatment time: 3 days) and 0.959 ± 0.043 (treatment time: 6 days).
In the same order, the values of `CN1CCCC(CC2c3ccccc3Sc3ccccc32)C1` (stereo not given) [Metixene hydrochloride] are 0.57 ± 0.02 and 0.69 ± 0.052.
`COc1ccc2c(c1)C(=O)N(CCc1ccc(S(=O)(=O)NC(=O)NC3CCCCC3)cc1)C(=O)C2(C)C` [Gliquidone]: the normalised cell viability reads like this: (treatment time: 3 days) 1.05 ± 0.077; (treatment time: 6 days) 1.08 ± 0.049.
In the same order, the values of `CCN(CCO)CCCC(C)Nc1ccnc2cc(Cl)ccc12` (stereo not given) [Hydroxychloroquine sulfate] are 0.365 ± 0.05 and 0.524 ± 0.048.
For the compound `CN(C/C=C/c1ccccc1)Cc1cccc2ccccc12` [Naftifine hydrochloride], the normalised cell viability by setting is: (treatment time: 3 days) 0.199 ± 0.019; (treatment time: 6 days) 0.219 ± 0.0077.
On to `c1ccc(-c2ccc(C(c3ccccc3)n3ccnc3)cc2)cc1` (stereo not given) [Bifonazole], for which the normalised cell viability is, setting by setting: (treatment time: 3 days) 0.878 ± 0.032; (treatment time: 6 days) 0.74 ± 0.06.
In the same order, the values of `CN1C(C)(C)CCCC1(C)C` [Pempidine tartrate] are 0.993 ± 0.026 and 1.048 ± 0.004.
`OCC(O)CN1CCN(c2ccccc2)CC1` (racemic) [Dropropizine (R,S)]: the normalised cell viability is, setting by setting: (treatment time: 3 days) 0.964 ± 0.051; (treatment time: 6 days) 1.01 ± 0.057.
In the case of `CCCc1cc(=O)[nH]c(=S)[nH]1` [Propylthiouracil], the normalised cell viability (treatment time: 3 days) came out at 1.02 ± 0.022 and the normalised cell viability (treatment time: 6 days) worked out at 1.025 ± 0.009.
In the same order, the values of `CN(C)CCOC(c1ccccc1)c1ccccc1.Cn1c(=O)c2[nH]c(Cl)nc2n(C)c1=O` [Dimenhydrinate] are 1.08 ± 0.086 and 1.04 ± 0.024.
As to `COc1cc2c(cc1OC)C(=O)C(CC1CCN(Cc3ccccc3)CC1)C2` (stereo not given) [Donepezil hydrochloride], the normalised cell viability was 0.957 ± 0.087 (treatment time: 3 days) and 0.983 ± 0.011 (treatment time: 6 days).
In the same order, the values of `CC(=O)O[C@]1(C(C)=O)CC[C@H]2[C@@H]3C=C(Cl)C4=CC(=O)CC[C@]4(C)[C@H]3CC[C@@]21C` [Chlormadinone acetate] are 0.998 ± 0.06 and 0.983 ± 0.043.
In the same order, the values of `O=C1NCCN1CCN1CCC(c2cn(-c3ccc(F)cc3)c3ccc(Cl)cc23)CC1` [Sertindole] are 0.385 ± 0.019 and 0.591 ± 0.069.
With `CC(C)(C)NCC(O)COc1cccc2c1CC(O)C(O)C2` (stereo not given) [Nadolol], the normalised cell viability was 1.02 ± 0.073 (treatment time: 3 days) and 1.04 ± 0.035 (treatment time: 6 days).
Regarding `Cc1c(C)c2c(c(C)c1O)CCC(C)(COc1ccc(CC3SC(=O)NC3=O)cc1)O2` (stereo not given) [Troglitazone], the normalised cell viability was 0.68 ± 0.04 (treatment time: 3 days) and 0.588 ± 0.04 (treatment time: 6 days).
With `O=C(CCCCC(=O)Nc1c(I)cc(I)c(C(=O)O)c1I)Nc1c(I)cc(I)c(C(=O)O)c1I` [Iodipamide], the normalised cell viability is, setting by setting: (treatment time: 3 days) 1.03 ± 0.06; (treatment time: 6 days) 0.972 ± 0.029.
In the same order, the values of `Cc1cc(N)c2ccccc2[n+]1CCCCCCCCCC[n+]1c(C)cc(N)c2ccccc21` [Dequalinium dichloride] are 0.171 ± 0.0032 and 0.162 ± 0.013.
Regarding `COC(=O)Nc1nc2ccc(SC(C)C)cc2[nH]1` [Methiazole], the normalised cell viability runs as follows: (treatment time: 3 days) 0.214 ± 0.0082; (treatment time: 6 days) 0.221 ± 0.025.
In the case of `CNC(=C[N+](=O)[O-])NCCSCc1ccc(CN(C)C)o1` [Ranitidine hydrochloride], the normalised cell viability was 1.02 ± 0.13 (treatment time: 3 days) and 1.08 ± 0.045 (treatment time: 6 days).
As for `CC(=O)O[C@H]1C(=O)[C@@]2(C)[C@H]([C@H](OC(=O)c3ccccc3)[C@]3(O)C[C@H](OC(=O)[C@H](O)[C@@H](NC(=O)c4ccccc4)c4ccccc4)C(C)=C1C3(C)C)[C@]1(OC(C)=O)CO[C@@H]1C[C@@H]2O` [Paclitaxel], the normalised cell viability (treatment time: 3 days) was found to be 0.193 ± 0.01 and the normalised cell viability (treatment time: 6 days) worked out at 0.199 ± 0.0046.
Turning to `C[C@H]1NC(=O)NC1=O` [Methylhydantoin-5-(D)], the normalised cell viability by setting is: (treatment time: 3 days) 0.968 ± 0.032; (treatment time: 6 days) 0.954 ± 0.077.
In the same order, the values of `CC(C)c1ccc2oc3nc(N)c(C(=O)O)cc3c(=O)c2c1` [Amlexanox] are 0.933 ± 0.034 and 1.03 ± 0.089.
Consider `NCc1ccccc1CC(=O)N[C@@H]1C(=O)N2C(C(=O)O)=C(CSc3nnnn3CC(=O)O)CS[C@H]12` [Ceforanide], for which the normalised cell viability is 1.02 ± 0.073 (treatment time: 3 days) and 1.21 ± 0.22 (treatment time: 6 days).
Regarding `CC(C)c1c(C(=O)Nc2ccccc2)c(-c2ccccc2)c(-c2ccc(F)cc2)n1CC[C@@H](O)C[C@@H](O)CC(=O)O` [Atorvastatin], the normalised cell viability (treatment time: 3 days) is 0.633 ± 0.051 and the normalised cell viability (treatment time: 6 days) was 0.734 ± 0.032.
In the same order, the values of `CC=CC(=O)N(CC)c1ccccc1C` [Crotamiton] are 0.866 ± 0.12 and 0.929 ± 0.025.
In the same order, the values of `O=C(O)[C@H]1/C(=C/CO)O[C@@H]2CC(=O)N21` [Potassium clavulanate] are 1 ± 0.03 and 0.984 ± 0.039.
`O=C(CCCCCCC(=O)Nc1ccccc1)NO` [Vorinostat]: the normalised cell viability stood at 0.14 ± 0.012 (treatment time: 3 days) and 0.168 ± 0.012 (treatment time: 6 days).
In the same order, the values of `CC[C@H](C)C(=O)O[C@H]1CCC=C2C=C[C@H](C)[C@H](CC[C@@H]3C[C@@H](O)CC(=O)O3)[C@H]21` [Mevastatin] are 0.23 ± 0.011 and 0.229 ± 0.0063.
`Cc1cc2cc3c(C)cc(=O)oc3c(C)c2o1` [Trioxsalen]: the normalised cell viability was 1.04 ± 0.047 (treatment time: 3 days) and 1.07 ± 0.027 (treatment time: 6 days).
In the same order, the values of `OC(CCCN1CCCCC1)(c1ccccc1)c1ccccc1` [Diphenidol hydrochloride] are 1.06 ± 0.037 and 1.05 ± 0.031.
On to `CC(C)(C)NC[C@H](O)COc1nsnc1N1CCOCC1` [Timolol maleate salt], for which the normalised cell viability was found to be 1.01 ± 0.022 (treatment time: 3 days) and 1.07 ± 0.065 (treatment time: 6 days).
Take `Clc1cnccn1` [2-Chloropyrazine]: the normalised cell viability is 1.03 ± 0.019 (treatment time: 3 days) and 1.02 ± 0.016 (treatment time: 6 days).
On to `N#CC(c1ccc(Cl)cc1)c1c(Cl)cc(-n2ncc(=O)[nH]c2=O)cc1Cl` (stereo not given) [Diclazuril], for which the normalised cell viability runs as follows: (treatment time: 3 days) 0.905 ± 0.068; (treatment time: 6 days) 0.875 ± 0.068.
`Clc1ccc(CSC(Cn2ccnc2)c2ccc(Cl)cc2Cl)cc1` (stereo not given) [Sulconazole nitrate] yielded a normalised cell viability (treatment time: 3 days) of 0.983 ± 0.067 and a normalised cell viability (treatment time: 6 days) of 0.829 ± 0.043.
Consider `CN1CCCN=C1/C=C/c1cccs1` [Pyrantel tartrate], for which the normalised cell viability (treatment time: 3 days) was determined as 1.06 ± 0.019 and the normalised cell viability (treatment time: 6 days) stood at 1.02 ± 0.079.
Regarding `CCOc1ccc(Cc2nccc3cc(OCC)c(OCC)cc23)cc1OCC` [Ethaverine hydrochloride], the normalised cell viability stood at 0.625 ± 0.013 (treatment time: 3 days) and 0.534 ± 0.022 (treatment time: 6 days).
